Screens (PubChem BioAssay)
FBPA coupling cs = counter-screen for Giardia aldolase inhibitors: coupling enzyme system | coupling enzyme system counterscreen, AmpLite Red fluorescence | activity change, negative = inhibition, % at 58.2 µM, hits read low | hit rate 0.67% among 290,000 | AID 2472; in the data active = activity change below about -30%; also: % is scaled to controls: 0 for no effect and ±100 for the full control effect
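Counterscreen of the coupled detection system alone, without aldolase: glyceraldehyde-3-phosphate coupling enzymes plus AmpLite Red readout. Compounds at 57.5 uM final, 10 min RT preincubation, 20 min RT reaction, fluorescence 525/598 nm.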
TRb SRC2 PPI = disrupts binding of human TR beta to SRC2; P10828; Potency, µM (doses to about 106 µM), without a hit: at the highest dose activity change, negative = inhibition, usual class: inhibitors; TRbeta-SRC2 peptide binding, fluorescence polarization; receptor liganded with 1 µM T3; hit rate 0.065% among 280,000; AID 1469;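 also: potency is read from the fitted curve at half-maximal effect; plate controls were bound peptide for no effect and peptide without receptor for full effect; nearly all actives have a fitted effect of over 50% in size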
Target sequence (P10828 whole entry, looked up): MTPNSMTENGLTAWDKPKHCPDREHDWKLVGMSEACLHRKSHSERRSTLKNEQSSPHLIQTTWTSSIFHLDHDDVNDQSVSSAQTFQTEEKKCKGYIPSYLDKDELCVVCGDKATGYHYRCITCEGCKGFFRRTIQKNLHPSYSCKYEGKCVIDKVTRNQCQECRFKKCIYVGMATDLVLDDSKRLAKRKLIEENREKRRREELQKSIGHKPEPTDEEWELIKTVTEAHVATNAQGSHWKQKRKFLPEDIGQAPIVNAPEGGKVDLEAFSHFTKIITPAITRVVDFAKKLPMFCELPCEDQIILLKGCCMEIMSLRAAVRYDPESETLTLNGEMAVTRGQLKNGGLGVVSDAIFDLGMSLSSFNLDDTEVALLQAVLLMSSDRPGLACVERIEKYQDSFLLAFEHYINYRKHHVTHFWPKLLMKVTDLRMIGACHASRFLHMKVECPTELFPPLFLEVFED
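Decrease in fluorescence polarization of 20 nM Texas Red SRC2 coactivator peptide flagged inhibition of its binding to 0.6 uM TRb LBD; 1 uM T3 included, incubation 5 hr, ex 555/em 632 nm.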
HTT aggregate = inhibitors of mutant huntingtin aggregate formation in PC12 cells. PC12 HttQ103-GFP aggregates, Acumen cytometry, 40 h. AID 1688. hit rate 1.1% among 220,000. Potency, µM (titrated, usually from 46.1 µM), for the others: top-dose activity change, negative = inhibition, actives largely listed as inhibitors; also: potency is read from the fitted curve at half-maximal effect; % is scaled to controls: 0 for no effect and ±100 for the full control effect; nearly all actives have a fitted effect of over 60% in size
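Steps: seed 1500 PC12 HTTQ103-GFP cells/well; add tebufenozide, 100 nM final; add compound titration; add ATPLite reagent; quantify GFP aggregates by laser scanning cytometry.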
KDM4E inh = blocks human JMJD2E demethylase activity | JMJD2E catalytic domain, FDH-coupled NADH fluorescence (FDH is formaldehyde dehydrogenase) | Potency, µM (series often up to 57.1 µM), for inactives: top-dose activity change, negative = inhibition, actives largely listed as inhibitors | hit rate 1.6% among 230,000 | AID 2147; active = well fitted inhibition curve with a large enough effect, not every such curve was filed as active; inconclusive = small, poorly fitted or top-dose-only effect, or another doubt; inactive = no such curve, though single readings can be large or run the other way;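 also: potency is read from the fitted curve at half-maximal effect; 0% = wells with enzyme and -100% = buffer wells without enzyme; nearly all actives have a fitted effect of over 50% in size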
Target sequence (B2RXH2 1-337 limits assumed): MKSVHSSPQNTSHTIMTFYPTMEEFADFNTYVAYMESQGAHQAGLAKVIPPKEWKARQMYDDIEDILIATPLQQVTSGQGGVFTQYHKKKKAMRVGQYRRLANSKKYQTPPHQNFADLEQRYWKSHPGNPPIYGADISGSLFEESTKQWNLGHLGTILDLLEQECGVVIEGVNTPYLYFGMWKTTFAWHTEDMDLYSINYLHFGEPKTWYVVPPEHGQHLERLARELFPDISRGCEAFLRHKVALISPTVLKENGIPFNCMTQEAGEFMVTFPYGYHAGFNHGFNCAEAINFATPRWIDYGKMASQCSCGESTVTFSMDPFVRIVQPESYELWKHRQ
TR SRC2 fluor cs = Texas Red fluorescence interference in TRb-SRC2 counter-screen; hit rate 0.29% among 280,000; Potency, µM (titrated, usually from 106 µM), for the others: top-dose fluorescence change, negative = quenching; TRb/SRC2 Texas Red total fluorescence interference; active = well fitted curve in either direction with a large enough effect; inconclusive = small, poorly fitted or top-dose-only effect; also: potency is read from the fitted curve at half-maximal effect; % is scaled to controls: 0 for no effect and ±100 for the full control effect
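Human TRb ligand-binding domain at 0.6 uM with 20 nM Texas Red SRC2 peptide in Tris buffer containing 1 uM T3 and 5% DMSO, incubated with compound 5 h at ambient temperature. Total fluorescence (555/632 nm) calculated as parallel + 2 × perpendicular.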
HTT cytoprotect = cytoprotection in Huntington HTT-Q103 PC12 cell model; hit rate 0.14% among 230,000; Potency, µM (series often up to 56.4 µM), without a hit: cytoprotection (ATP increase), usual class: activators; PC12 HTT-Q103 induced, cytoprotection, ATP luminescence, 40 h; also: potency is read from the fitted curve at half-maximal effect; % of control where 0% means no effect; nearly all actives have a fitted effect of over 45% in size
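Stable PC12 Q103-GFP cells in serum-supplemented, phenol red-free DMEM; induction by tebufenozide at 100 nM final; compound dose series; cell viability quantified luminescently from ATP.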
The depositor's hits bear a star; ? = inconclusive; / = not tested or not shown; [ ] = another dose, or the depositor's remark. Rows were chosen to be rich in hits. Some 2% of all compounds tested hit in one or more screens of this group. Unless noted, calls follow the shape of the dose curve; as a rule, active = well fitted curve in the direction sought with a large enough effect; inconclusive = small, poorly fitted or top-dose-only effect, or another doubt; inactive = no such curve, though single readings can be large; an effect the other way counts as inactive or inconclusive.

SMILES	FBPA coupling cs	TRb SRC2 PPI	HTT aggregate	KDM4E inh	TR SRC2 fluor cs	HTT cytoprotect
Cn1c(=O)c2cc(NCc3ccccc3)nnc2n(C)c1=O	-59*	4%	15%	-2%	1%	21%
CCn1c(=O)c2cc(C(=O)NCCc3ccc(OC)c(OC)c3)sc2c2ccccc21	/	1%	/	/	-7%	/
C=Cc1c(C)c2cc3[nH]c(cc4nc(cc5nc(cc1[nH]2)C(C)=C5CCC(=O)O)C(CCC(=O)O)=C4C)c(C)c3C=C	-14	18µM*	-1%	-12%	16µM*[fluorescent]	38%
O=C1C(NS(=O)(=O)c2cccs2)=C(N2CCN(Cc3ccccc3)CC2)C(=O)c2ccccc21	-28	0%	-18%[9.22 µM]	-8%	-5%	-7%[10 µM]
c1ccc(CNc2ncnc3c2cnn3Cc2ccccc2)cc1	1	-1%	22µM*	-9%	-1%	-33%[10 µM]
CC(C)(CCCCCCCCCCC(C)(C)CC(=O)O)CC(=O)O	13	-2%	/	/	-1%	/
COc1ccc(-c2nc3sc(CCNS(=O)(=O)c4ccccc4)c(C)n3n2)cc1	/	-7%	/	/	0%	/
COc1ccc(-c2[nH]c3ccccc3c2SCCNC(=O)c2ccc(S(=O)(=O)N(C)C)cc2)cc1	/	-2%	/	/	0%	/
COc1ccc2nc(-c3ccc(N(C)C)cc3)sc2c1	-2	/	/	/	/	/
O=C1c2ccccc2C(=O)c2cc(S(=O)(=O)Nc3cccc4cccnc34)ccc21	-14	4%	/	/	-1%	/
CCCC[n+]1c(C)sc2cc(OC)ccc21	1	0%	6%[9.22 µM]	0%	-2%	-3%[10 µM]
Fc1cccc(CSc2ncnc3c2ncn3[C@H]2CCCS2)c1	/	/	/	/	/	-9%[10 µM]
CCn1cc(S(=O)(=O)c2ccccc2)c(=O)c2cc(F)c(N3CCN(c4ccccc4)CC3)cc21	/	?	/	/	56µM*[quencher]	/
CCOC(=O)c1ccccc1NC(=O)N1CCOc2ccc(Cl)cc21	/	-7%	/	/	4.5µM*[quencher]	/
Cc1ccc(S(=O)(=O)/N=C2/C=C(Sc3ncn[nH]3)C(=O)c3ccccc32)cc1	-55*	28µM*	3.2µM*	4µM*	-16%	-81%[10 µM]
OCCNc1ncnc2c1cnn2Cc1ccccc1	-2	/	/	/	/	/
O=C(Oc1c(Cl)cc(Cl)c2cccnc12)c1cccc([N+](=O)[O-])c1	-8	3%	2.8µM*	14µM*	7%	-81%[10 µM]
Cc1ccc(C)o1	/	-5%	/	/	-2%	-8%
COc1ccc(-c2nc(CS(=O)CC(=O)NCCc3ccccc3)c(C)o2)cc1OC (centres undefined)	/	-4%	/	/	-5%	/
O=C(CSc1nnc(Cn2nnc3ccccc32)o1)N(Cc1ccc(Cl)cc1)c1ccccc1	0	5%	7.1µM*	4%	0%	-13%
O=C(Nc1ccccc1)c1cc(Cl)ccc1O	/	3%[201 µM]	/	/	-3%[201 µM]	/
CCOc1ccc(-c2cc3c(=O)n(Cc4nc(-c5cccc(OC)c5OC)oc4C)ccn3n2)cc1Cl	/	-1%	/	/	-21%	/
O=C(CNC(=O)c1ccccc1Br)N/N=C/c1ccccc1O	-2	-1%	10µM*	25µM*	-1%	-108%
Cc1nc([N+](=O)[O-])c(Br)n1CC(=O)c1ccc(F)cc1	1	-6%	28µM*	-1%	-1%	-248%
CCOc1ccccc1CNC(=O)CCCN1C(=O)COc2ccc(C)cc21	/	0%	/	/	-2%	/
SMILES	FBPA coupling cs	TRb SRC2 PPI	HTT aggregate	KDM4E inh	TR SRC2 fluor cs	HTT cytoprotect
O=C(O)/C=C\c1ccc(O)c(O)c1	-2	1%[53 µM]	/	11µM*	-5%[53 µM]	-21%
COc1cccc(C(=O)NC2CC3CCCC(C2)N3CC(=O)Nc2ccccc2)c1 (centres undefined)	-36*	0%	-11%	?	-1%	1%
CCOC(=O)c1nn(-c2ccccc2)c(=O)c2c(NC(C)=O)scc12	-6	4%	3%	11%	-2%	-18%
Nc1[nH]c(N=NC(=O)c2ccccc2O)c2ccccc12	-8	8%	-28%	25µM*	-3%	/
CN1C=CC(=C2C=CN(C)C=C2)C=C1	-5	-3%	/	/	-25%	/
COC(=O)NC(/C=C/c1ccco1)[C@@]1(C(=O)OC)CCCC1=O (some centres undefined)	-3	4%[11.2 µM]	/	/	-14%[11.2 µM]	-14%[10 µM]
CN1C(=O)/C(=C2\SC(=S)N(CC3CCCO3)C2=O)c2ccccc21 (centres undefined)	0	-6%	22%	6%	1%	-1%
CCCc1ccc(OCC(=O)Nc2sc3c(c2C(=O)OCC)CCC(C(C)(C)C)C3)cc1 (centres undefined)	/	?	/	/	10µM*[quencher]	/
CC(O)/C=C/c1cccc[n+]1C (centres undefined)	-5	-19%	9%	7.9µM*	1%	-7%
CCN(CC)CCCC(C)Nc1nc(C)cc(Nc2ccc3nc(C)cc(N)c3c2)n1 (centres undefined)	-1	-1%	/	-28%	-4%	10%
O=C(Cn1ncc2c3ccccc3n(Cc3cccc(Cl)c3)c2c1=O)NCCC1=CCCCC1	/	1%	/	/	-1%	/
Cc1ccc(N2C(=O)/C(=C\c3ccco3)SC2=S)cc1	-9	11%	2%	-3%	-2%	-12%
O=C(Cl)c1ccc(C(=O)Cl)cc1	/	5%[201 µM]	/	/	-4%[201 µM]	/
Cc1ccccc1CNC(=O)c1ccccc1C	1	-4%	-5%	2%	-1%	-1%[10 µM]
CCCSc1ncc(Cl)c(C(=O)Nc2ccc(OC)cc2OC)n1	/	0%	/	/	?	/
O=C(NCCc1ccccc1)C1CCN(S(=O)(=O)c2ccc(-n3cnnn3)cc2)CC1	-1	-7%	2.8µM*	-4%	-1%	-2%
Oc1ccc(CN2CCCc3ccccc32)c2cccnc12	-3	0%	?	8.9µM*	-7%	28%[10 µM]
O=c1cc(CSc2nnc(NC3CCCCC3)s2)nc2sccn12	-7	0%	-6%	-8%	0%	-31%
O=C(COC(=O)CCSc1ccc(Cl)cc1)NCCc1ccccc1	3	1%	?	4%	-1%	10%[10 µM]
Cc1cc(S(=O)(=O)Nc2cc3c(cc2NCc2ccccc2)n(C)c(=O)n3C)ccc1F	/	-3%	/	/	0%	/
COc1ccc(-n2c(C)c(C(C)=O)c3cc(O)ccc32)cc1	0	11%	0.32µM*	3%	2%	-10%[10 µM]
O=C(O)CCNc1cc2ccccc2cc1C(=O)O	-30*	-4%	-20%	?	-2%	-6%
COc1cccc(N2C(=O)C(CC(=O)Nc3cccc(F)c3)N(C(C)C)C2=O)c1 (centres undefined)	/	-6%	/	/	0%	/
